We go through 85 compounds from publication PMC4336329 (PLoS ONE, 2015).

Each structure is given as a SMILES string. Among all 310,000 compounds or so, about 14,000 (4.5%) showed an effect of 50% or more. Effects have a minus sign here. For the sample, strong results were picked, then their nearest neighbours and some compounds at random.
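Also: peak tail current of the secondary pulse compared with the same well before compound.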

In the assay the target is human ether-à-go-go-related gene (hERG) potassium channel (human, UniProt Q12809). The experiment in a line: primary screen, population patch clamp on CHO cells stably expressing hERG; higher = less effect of the substance.
Sequence of human ether-à-go-go-related gene (hERG) potassium channel (Q12809 whole entry, looked up): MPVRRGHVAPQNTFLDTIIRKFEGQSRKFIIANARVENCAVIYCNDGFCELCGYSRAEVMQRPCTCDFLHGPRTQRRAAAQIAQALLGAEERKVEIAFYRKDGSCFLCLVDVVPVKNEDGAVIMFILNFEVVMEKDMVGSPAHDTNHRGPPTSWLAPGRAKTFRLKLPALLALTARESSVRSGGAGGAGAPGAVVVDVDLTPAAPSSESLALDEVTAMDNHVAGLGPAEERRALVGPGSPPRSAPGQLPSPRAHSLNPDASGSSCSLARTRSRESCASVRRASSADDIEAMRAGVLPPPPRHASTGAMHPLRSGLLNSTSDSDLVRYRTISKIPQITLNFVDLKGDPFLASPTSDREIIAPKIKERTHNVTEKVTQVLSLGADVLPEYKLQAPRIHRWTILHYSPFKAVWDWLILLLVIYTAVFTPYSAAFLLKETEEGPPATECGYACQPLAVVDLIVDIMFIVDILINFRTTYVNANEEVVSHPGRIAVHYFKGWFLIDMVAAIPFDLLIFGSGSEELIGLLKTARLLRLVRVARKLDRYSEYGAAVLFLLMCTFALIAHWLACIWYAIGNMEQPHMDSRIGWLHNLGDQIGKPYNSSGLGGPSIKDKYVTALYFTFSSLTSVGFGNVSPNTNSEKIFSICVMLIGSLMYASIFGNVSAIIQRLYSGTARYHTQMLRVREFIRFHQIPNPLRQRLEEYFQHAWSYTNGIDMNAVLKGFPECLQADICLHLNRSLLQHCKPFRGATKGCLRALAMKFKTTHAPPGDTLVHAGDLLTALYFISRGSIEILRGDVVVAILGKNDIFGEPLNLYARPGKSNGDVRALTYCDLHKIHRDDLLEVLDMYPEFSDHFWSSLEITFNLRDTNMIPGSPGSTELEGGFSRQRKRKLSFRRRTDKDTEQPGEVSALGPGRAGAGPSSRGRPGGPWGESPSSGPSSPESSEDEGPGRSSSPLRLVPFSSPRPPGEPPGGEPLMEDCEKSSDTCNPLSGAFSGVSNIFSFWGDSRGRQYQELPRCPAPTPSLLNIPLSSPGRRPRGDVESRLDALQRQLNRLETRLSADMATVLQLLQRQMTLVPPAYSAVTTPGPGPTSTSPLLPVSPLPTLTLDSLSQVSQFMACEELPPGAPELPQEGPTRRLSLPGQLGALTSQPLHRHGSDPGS
On to `Cc1ccc(C(=O)C2CCN(CC(=O)Nc3ccc(N(C)C)cc3)CC2)cc1`, for which the “hERG current change (%, negative = inhibition) at 10uM” value is recorded as -36.4%.
In the case of `CC(=O)c1ccc(NC(=S)N(CCCN(C)C)Cc2ccccc2)cc1`, the “hERG current change (%, negative = inhibition) at 10uM” value was -53.3%.
To `O=C(NCCN1CCOCC1)/C(=C\c1ccc(Br)cc1)NC(=O)c1cccs1` belongs -67.4%; to `Cc1cc(C)n(C(=O)c2cccc([N+](=O)[O-])c2)n1`, -5.46%.
On to `COc1cc(C)c(C(=O)Oc2cc(C)c(C(=O)O)c(O)c2)c(O)c1`, for which the “hERG current change (%, negative = inhibition) at 10uM” value is 11.5%.
To `Cc1cc(Nc2nn(C)c(N)c2C#N)ccc1F` belongs -14.8%; to `O=S(=O)(NCc1ccccc1)[C@@H]1CC2C=CC1C2` (stereo partly shown), 1.81%.
To `CN(Cc1ccccc1)C(=S)Nc1cccnc1` belongs 9.05%.
`Cc1ccc(C)c(C(=O)Nc2nc3ccccc3[nH]2)c1`: the “hERG current change (%, negative = inhibition) at 10uM” value is 25.9%.
The result for `COc1ccc(N2CCN(Cc3nc(N)nc(N4CCCc5ccccc54)n3)CC2)cc1` reads -27.9%; that for `O=C(O)CC1Sc2nc3ccccc3n2C1=O` (stereo not shown), 8.05%.
To `CC(C)[C@H](NC(=O)C1CCN(S(=O)(=O)c2ccc(F)cc2)CC1)C(=O)N1CCCCCC1` belongs 5.18%.
As to `CCCC1CC(C)(/C(C)=N\NC(N)=S)OC1=O` (stereo not shown), the “hERG current change (%, negative = inhibition) at 10uM” value is on record as 12.4%.
For `O=C(CCC1N=C2c3ccccc3N=C(SCc3ccc(F)cc3)N2C1=O)NCc1ccco1` (stereo not shown), the “hERG current change (%, negative = inhibition) at 10uM” value is -70.9%.
To `Cc1ccc(N/C=C/C(=O)C(C)(C)C)c(O)c1` belongs -5.33%.
To `O=C(Nc1cccc2ncccc12)c1ccc(-c2ccc(Cl)cc2Cl)o1` belongs -7.06%.
Turning to `CCc1ccc(-c2nc(CSCC(=O)N3CCN(c4ccccn4)CC3)c(C)o2)cc1`, the “hERG current change (%, negative = inhibition) at 10uM” value was -50.7%.
To `O=C(CSc1nnc(-c2cccs2)o1)N1CCc2ccccc21` belongs -10.5%; to `Fc1ccc(CN2CCN(c3ccc(Cl)cc3)CC2)cc1`, -13.6%.
The result for `COc1ccc(S(=O)(=O)N2CCN(C/C=C/c3ccccc3)CC2)cc1F` reads -30.1%; that for `CN(C)CCCN(C(=O)c1ccco1)c1nc2ccc(Cl)cc2s1.Cl`, -73.4%; that for `FC(F)(F)c1ccccc1CNCc1ccncc1`, 4.43%.
`Cc1cccc(N2CCN(CC(=O)NCC3CCCCC3)CC2)c1C.Cl`: the “hERG current change (%, negative = inhibition) at 10uM” value is on record as -6.63%.
The result for `O=c1[nH]c2ccccc2n2c(C(F)(F)F)nnc12` reads 14%; that for `O=C(OCCOCCN=C1NS(=O)(=O)c2ccccc21)c1ccccc1`, 2.47%.
For `CC(=O)C(C(C)=O)C(c1ccccc1)c1nc2ccccc2[nH]c1=O` (stereo not shown), the “hERG current change (%, negative = inhibition) at 10uM” value is recorded as 14.1%.
`Cc1nc(C)n(CCNC(=O)c2ccco2)n1`: the “hERG current change (%, negative = inhibition) at 10uM” value was 27%.
As for `CSCC[C@H](NC(=O)[C@@H]1CSC2c3ccccc3C(=O)N21)C(=O)N1CCC[C@H]1CO` (stereo partly shown), the “hERG current change (%, negative = inhibition) at 10uM” value is listed as 1.52%.
Take `COc1cccc(-n2nnnc2SCC(=O)NCc2ccco2)c1`: the “hERG current change (%, negative = inhibition) at 10uM” value turned out to be -2.06%.
The result for `COc1ccc(CCN(C)C(=O)C2CCCN(Cc3ccc(OC)c(OC)c3)C2)cc1OC` (stereo not shown) reads 9.21%; that for `Cc1c(-c2ccc(/C=N/NC(=O)C(=O)Nc3ccccc3F)o2)cccc1[N+](=O)[O-]`, 21.1%.
The result for `CC1CCN(CCc2nc3cc(NC(=O)NC4CCCCC4)ccc3n2C)CC1` reads -15.1%; that for `COc1ccc(OC)c(C(C)NC(=S)NC2CCCCC2)c1` (stereo not shown), -6.58%; that for `Cn1cccc1Cc1nnc(SCC(=O)Nc2nccs2)n1CCc1ccccc1`, -9.58%.
As to `CN1CCC(N2CCN(c3cccc(C(F)(F)F)c3)CC2)CC1`, the “hERG current change (%, negative = inhibition) at 10uM” value is -12.8%.
For `CCN1CCN(CCOc2ccc(Cl)cc2)CC1.O=C(O)C(=O)O`, the “hERG current change (%, negative = inhibition) at 10uM” value is listed as -34.3%.
For `CC(=O)CCC(=O)N1CCCC(CNC(=O)c2ccc(-c3ccccc3)cc2)C1` (stereo not shown), the “hERG current change (%, negative = inhibition) at 10uM” value was -13.8%.
As to `CCn1c(SCc2cc(=O)[nH]c3ccccc23)nnc1C1CC1`, the “hERG current change (%, negative = inhibition) at 10uM” value was 8.48%.
On to `COc1cccc(NC(=O)CN(C)C(=O)c2cc(S(=O)(=O)NCc3ccccc3)ccc2C)c1`, for which the “hERG current change (%, negative = inhibition) at 10uM” value is recorded as -71.1%.
To `NC(=O)NC(=O)CN1C(=O)NC(c2ccccc2)(c2ccccc2)C1=O` belongs 4.8%.
Regarding `Cc1occc1-c1nnc(SCC(=O)N2CCCCC2)o1`, the “hERG current change (%, negative = inhibition) at 10uM” value was -8.31%.
As to `Cc1ccc(N2CC(C(=O)N3CCCCC3)CC2=O)cc1C` (stereo not shown), the “hERG current change (%, negative = inhibition) at 10uM” value is recorded as -21.2%.
For `COC(=O)[C@@]1(Cc2ccccc2)C=C[C@@H](C)N1C(C)=O`, the “hERG current change (%, negative = inhibition) at 10uM” value is 2.06%.
Regarding `Cc1ccc2nc(Cl)c(CN(Cc3cccs3)C(=O)C3CC3)cc2c1`, the “hERG current change (%, negative = inhibition) at 10uM” value was 8.82%.
To `O=C(Nc1cccc(Cl)c1)c1nc[nH]c1C(=O)N1CCN(c2ccccc2)CC1` belongs 8.06%; to `CN(Cc1nc2ccccc2[nH]1)Cc1nc(CC2CC2)no1`, -14.5%; to `COc1cccc(CN2CCN(Cc3ccon3)CC2CCO)c1` (stereo not shown), 0.227%.
The result for `Cc1ccc(C)c(NS(=O)(=O)c2ccc(-c3cnc(C4CC4)o3)cc2)c1` reads 4.27%.
The result for `COc1ccc(C(=O)C2CCCN(Cc3cc(C)c(O)c(C)c3)C2)c(OC)c1` (stereo not shown) reads -61%.
Turning to `CC1CCC(NC(=O)COC(=O)c2ccco2)CC1` (stereo not shown), the “hERG current change (%, negative = inhibition) at 10uM” value stood at 7.07%.
To `COc1ccnc(CN(C)C(=O)C2CCC(=O)N(CCN(C)C)C2)c1` (stereo not shown) belongs 17.5%; to `COc1ccc(/C=N/NC(=O)c2cccnc2)cc1O`, 11.1%; to `O=C(O)CSc1ccc2nnc(-c3cccnc3)n2n1`, 12.2%.
To `CCOc1cc2c(cc1C=O)OC(C)C2` (stereo not shown) belongs 22.1%; to `CC(CCN1C(Nc2ccccc2)=NC[C@@H]1C)c1ccccc1` (stereo partly shown), -52.4%; to `COc1ccc2c(c1)[nH]c1c(C)nccc12.Cl`, -28%.
The result for `Cc1[nH]nc2c1C1(CCOCC1)C(C#N)=C(N)O2` reads -56.7%; that for `Cc1cc(C)c(S(=O)(=O)NCC2CCC(C(=O)NCCCN3CCC(C)CC3)CC2)c(C)c1` (stereo not shown), -77.2%; that for `CCSc1ccccc1C(=O)N1CCCC1`, -5.81%.
As for `Cc1cc(NCC2CCCCC2)nc2ccccc12`, the “hERG current change (%, negative = inhibition) at 10uM” value was -42.7%.
The result for `COc1ccc(C(=O)N2CCN(Cc3cn[nH]c3-c3ccc(OC)cc3F)CC2)cc1` reads -38.3%; that for `CCc1nn(CC(=O)NCCCN(CC)c2cccc(C)c2)c(=O)c2cc3occc3n12`, -16.3%.
For the compound `COc1ccc(CCNC(=O)c2cc(-c3ccc4c(c3)OCO4)on2)cc1OC`, the “hERG current change (%, negative = inhibition) at 10uM” value was -4.11%.
On to `CN(Cc1nc(-c2ccncc2)no1)S(=O)(=O)c1ccccc1`, for which the “hERG current change (%, negative = inhibition) at 10uM” value is given as 3.91%.
The result for `COc1ccc(OC)c(S(=O)(=O)N2CCCC(C(=O)NCc3ccco3)C2)c1` (stereo not shown) reads -5.29%.
The result for `COc1ccc(C(=O)NCc2cc(C)nc3ccccc23)cc1OC` reads -8.56%; that for `O=C(CSc1ccccn1)N1CCN(c2ncc(C(F)(F)F)cc2Cl)CC1`, -63.9%; that for `COc1cccc(OCC(O)CN2CC(C)CC(C)C2)c1.Cl` (stereo not shown), -13.5%.
Consider `CCn1c(NN)nc2sc3c(c2c1=O)CCC3`, for which the “hERG current change (%, negative = inhibition) at 10uM” value is recorded as 17.5%.
To `Cn1c(SCc2ccccc2C#N)nnc1-c1ccncc1` belongs 7.11%.
The result for `CC1(C)CC(NC(=S)NC(=O)c2cc(Br)ccc2Cl)CC(C)(C)N1` reads -53.3%; that for `CCOCCCNC(=O)COc1ccc(OC)cc1`, 13.2%.
The result for `CCCCCCCN=CC1=C(O)CC(c2ccccc2)CC1=O` (stereo not shown) reads -6.52%.
Regarding `CN(C)c1ccc(CN2CCCCC2)cc1`, the “hERG current change (%, negative = inhibition) at 10uM” value stood at 14.9%.
As for `CCN(CC)CCn1c(=S)[nH]c2cc(C(=O)NCc3ccc(C)cc3)ccc2c1=O`, the “hERG current change (%, negative = inhibition) at 10uM” value is -57.9%.
To `Cc1occc1-c1nnc(SCC(=O)Nc2nccs2)n1CCc1ccccc1` belongs -60.3%; to `Cc1cccc(CN2CCN(C3CCCC3)C(CCO)C2)n1` (stereo not shown), 3.1%.
The result for `NC(=O)c1ncc(C(F)(F)F)cc1Oc1ccc(C(F)(F)F)cc1` reads 24.9%.
With `COc1ccc(C(=O)N/C(=C\c2ccccc2)C(=O)NCCCn2ccnc2)cc1`, the “hERG current change (%, negative = inhibition) at 10uM” value is on record as -55.8%.
The result for `CC(=O)c1cccc(NCC(=O)Nc2cccc(S(=O)(=O)N3CCCCC3)c2)c1` reads -31.6%; that for `Cc1cc(C)nc(-n2nc(C)cc2NC(=O)CNC(C)c2ccccc2)n1` (stereo not shown), -62.2%; that for `Cc1nnc(SCC(=O)Nc2ccccc2)n1CCc1ccccc1`, -33%.
On to `Cc1cccc(Cn2c(SCCN3CCOCC3)nc3c2c(=O)n(C)c(=O)n3C)c1`, for which the “hERG current change (%, negative = inhibition) at 10uM” value is reported as -26.2%.
To `COc1ccc(CN(C)CCc2ccccn2)cc1OC.O=C(O)C(=O)O` belongs -5.06%.
Take `CCn1c(SCc2nc3ccccc3s2)nnc1-c1cccs1`: the “hERG current change (%, negative = inhibition) at 10uM” value is recorded as -60%.
